Screening results (PubChem BioAssay)
Compounds with a hit are over-represented: about 2.4% of the library has one in this group of screens.
Pol beta inh = blocks human DNA polymerase beta activity. AID 485314. 340,000 compounds, 1.3% hits. Potency, µM (top dose mostly 114 µM), inactives show at the highest dose activity change, negative = inhibition, most hits filed as inhibitors. Pol beta primer extension/strand displacement, fluorescence kinetic. P06746; also: % is scaled to controls: 0 for no effect and ±100 for the full control effect
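10 nM enzyme + cpd, 15 min RT; start with substrate 50 nM final; read 0 min and after 10 min RT. Corrected, normalized data; 4-parameter Hill curve fit.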
POLK inh = inhibitors of human DNA polymerase kappa; Potency, µM (series often up to 107 µM), for the others: top-dose activity, negative = inhibition, hits mostly inhibitors; AID 588579; purified Pol kappa, fluorescent DNA synthesis assay, 10 min; 400,000 compounds, 0.53% hits; also: % is scaled to controls: 0 for no effect and ±100 for the full control effect
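Kinetic fluorescence readout at 0 and 10 min followed reaction start with substrate at 50 nM final. Beforehand, enzyme (10 nM Pol kappa) stood 15 min with compound at room temperature; buffer-only wells were negative controls.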
FEN1 inhibitor = inhibitors of human flap endonuclease 1 | Potency, µM (top dose mostly 114 µM), for inactives: at the top dose activity change, negative = inhibition, actives largely listed as inhibitors | 390,000 compounds, 0.35% hits | P39748 | Recombinant FEN1 flap cleavage, fluorescence, 15 min; also: % is scaled to controls: 0 for no effect and ±100 for the full control effect; nearly all actives have a fitted effect of over 65% in size
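With each library titrated from low to high concentration, compounds met 10 nM FEN1 for 15 min at room temperature before 50 nM substrate was added; readings at 0 and 15 min fed four-parameter Hill curve fits.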
TDP1 block = inhibitors of human tyrosyl-DNA phosphodiesterase TDP1; Q9NUW8; recombinant TDP1, AlphaScreen DNA substrate cleavage; Potency, µM (top dose mostly 130 µM), for inactives: at the top dose activity change, negative = inhibition, usual class: inhibitors; 350,000 compounds, 0.28% hits; also: % is scaled to controls: 0 for no effect and ±100 for the full control effect; nearly all actives have a fitted effect of over 40% in size
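E. coli-derived human Tdp1, 1 nM final. Cpd preinc 15 min RT; substrate 15 nM final, 5 min RT; AS bead mix 10 ug/ml final, 10 min RT. Signal loss = tyrosine-FITC cleavage. No-enzyme wells = max signal.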
Pol iota inh = DNA polymerase iota (human) inhibition; AID 588590; Pol iota fluorescent replication assay, 10 min; Potency, µM (series often up to 115 µM), without a hit: top-dose activity, negative = inhibition, actives largely listed as inhibitors; Q9UNA4; 390,000 compounds, 1% hits
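Pol iota at 10 nM preincubated 15 min with compounds at room temperature; reaction started with fluorescent substrate, 50 nM final. Fluorescence read kinetically at 0 and 10 min; buffer-only wells as negative control.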
POLH inh = blocks human DNA polymerase eta activity; Potency, µM (top dose mostly 114 µM), for the others: at the highest dose activity change, negative = inhibition, usual class: inhibitors; 390,000 compounds, 1.2% hits; Q9Y253; recombinant Pol eta, fluorescent DNA replication assay; also: % is scaled to controls: 0 for no effect and ±100 for the full control effect
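Fluorescent replication assay: 50 nM final substrate added after a 15 min room-temperature compound preincubation with 10 nM enzyme. Signal taken at 0 min and again at 10 min.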
An asterisk follows results filed as active; [ ] = remark or other dose. Calls follow the shape of the dose curve; as a rule, active = well fitted curve in the direction sought with a large enough effect; inconclusive = small, poorly fitted or top-dose-only effect, or another doubt; inactive = no such curve, though single readings can be large; an effect the other way counts as inactive or inconclusive. Potency is read from the fitted curve at half-maximal effect.

How did CCC(=O)Nc1sc2c(c1C(N)=O)CCN(C(C)=O)C2 do in these assays?
Pol beta inh: 9%; POLK inh: -7%; FEN1 inhibitor: -5%; TDP1 block: 5%; Pol iota inh: 0%; POLH inh: -14%

What do the screens show for `COc1cc(C(=S)N2CCN(c3cccc(Cl)c3)CC2)ccc1O`?
Pol beta inh: inconclusive; POLK inh: 8%; FEN1 inhibitor: -20%; TDP1 block: 2%; Pol iota inh: -17%; POLH inh: -10%

How did Cc1c(-n2cc(C(=O)c3cc(F)ccc3O)cc(C#N)c2=O)c(=O)n(-c2ccccc2)n1C do in these assays?
Pol beta inh: 3%; POLK inh: -2%; FEN1 inhibitor: -6%; TDP1 block: 9%; Pol iota inh: 74%; POLH inh: 6%

How did Cc1cc(C)nc(NS(=O)(=O)c2ccc(N)cc2)n1 do in these assays?
Pol beta inh: 30%; POLK inh: inconclusive; FEN1 inhibitor: -2%; TDP1 block: 5%; Pol iota inh: inconclusive; POLH inh: -15%

What do the screens show for `Cc1cc(N2CCN(C)CC2)nc2ccc(NC(=O)Nc3ccc(Cl)cc3)cc12`?
Pol beta inh: -8%; POLK inh: -8%; FEN1 inhibitor: -6%; TDP1 block: 6%; Pol iota inh: 8%; POLH inh: -17%

What do the screens show for `COCCN(C(=O)COC(=O)/C=C/c1ccc(C)o1)c1c(N)n(Cc2ccccc2)c(=O)[nH]c1=O`?
Pol beta inh: -6%; POLK inh: -7%; FEN1 inhibitor: 10%; TDP1 block: 4%; Pol iota inh: 79µM*; POLH inh: -11%

Results for CCOc1ccccc1CNC(=O)c1ccc(N2Cc3ccccc3Oc3ncccc32)s1 ?
Pol beta inh: -16%; POLK inh: -7%; FEN1 inhibitor: 10%; TDP1 block: 5%; Pol iota inh: 4%; POLH inh: -14%

What do the screens show for `CCN(c1cccc(C)c1)S(=O)(=O)c1nnc(NC(=O)c2ccccc2Cl)s1`?
Pol beta inh: 1%; POLK inh: -13%; FEN1 inhibitor: 13%; TDP1 block: -8%; Pol iota inh: inactive; POLH inh: -5%

Results for O=C(NCCSCc1ccco1)c1ccc(=O)[nH]c1 ?
Pol beta inh: -7%; POLK inh: -38%; FEN1 inhibitor: 0%; TDP1 block: -4%[0.0935 µM]; Pol iota inh: 50µM*; POLH inh: -20%

What do the screens show for `CCC(C)N1C(=O)/C(=C/c2c(NCCCOC(C)C)nc3c(C)cccn3c2=O)SC1=S` (stereo unspecified)?
Pol beta inh: 28µM*; POLK inh: -7%; FEN1 inhibitor: inconclusive; TDP1 block: -2%; Pol iota inh: 13%; POLH inh: 22µM*

What do the screens show for `O=C(CN1CCOCC1)Nc1ccccc1C(=O)O`?
Pol beta inh: 1%; POLK inh: -7%; FEN1 inhibitor: -7%; TDP1 block: -2%; Pol iota inh: 79µM*; POLH inh: -4%

What do the screens show for `O=C(Cc1ccc[nH]c1=O)c1ccc(F)cc1`?
POLK inh: -6%; FEN1 inhibitor: -1%; Pol iota inh: 10%

What do the screens show for `O=C(OC1CCCCC1)c1ccc2c(c1)C1C=CCC1C(C(=O)O)N2` (stereo unspecified)?
Pol beta inh: 2.2µM*; TDP1 block: -5%

How did CCN1C(=O)N/C(=C/c2ccc(C)o2)C1=O do in these assays?
Pol beta inh: inconclusive; POLK inh: 4%[60.1 µM]; FEN1 inhibitor: 12%; TDP1 block: -15%; Pol iota inh: 40µM*; POLH inh: -9%

What do the screens show for `Cc1ccc(-n2c(SCC(=O)NCc3ccco3)nc3nc4c(cc3c2=O)COC(C)(C)C4)cc1`?
Pol beta inh: 79µM*; POLK inh: -7%; FEN1 inhibitor: 1%; TDP1 block: 0%; Pol iota inh: inconclusive; POLH inh: inconclusive

How did CC(=O)N(c1ccc2oc(=O)sc2c1)S(=O)(=O)c1ccc(C(=O)O)cc1 do in these assays?
Pol beta inh: -16%; POLK inh: inconclusive; FEN1 inhibitor: -20%; TDP1 block: 6%; Pol iota inh: 3.5µM*; POLH inh: 35µM*

Results for CCc1ccc(NC(=O)Cn2c(=O)n(Cc3ccco3)c(=O)c3cccnc32)cc1 ?
Pol beta inh: -1%; POLK inh: -2%; FEN1 inhibitor: 15%; TDP1 block: -4%; Pol iota inh: -20%; POLH inh: 0%

What do the screens show for `COc1cccc(/C=N/Nc2ccc([N+](=O)[O-])cc2)c1O`?
Pol beta inh: 45µM*; POLK inh: -4%; FEN1 inhibitor: 1%; Pol iota inh: 20%; POLH inh: -12%
